Assay [1] in a line: Nuclear factor erythroid 2-related factor 2/antioxidant responsive element (Nrf2/ARE) small molecule agonists: qHTS cell viability counter screen in human keratinocytes (AID 1919968; active means well fitted curve in the direction sought with a large enough effect in the repeat runs; an effect the other way counts as inactive or inconclusive; further: nearly all actives have a fitted effect of over 55% in size). In outline:
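Measured as CellTiter-Fluor fluorescence, this readout tracks cytotoxicity in the same wells as the ARE-luciferase screen. HaCaT reporter cells (1,500/well) received compounds after a 5 h pre-incubation and were exposed for 23 h.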
(In general: qHTS replaces the single test concentration by a dilution series.)

A short description of assay [2]: Nuclear factor erythroid 2-related factor 2/antioxidant responsive element (Nrf2/ARE) small molecule agonists: luciferase reporter gene qHTS assay in human keratinocytes (AID 1919969). Further: nearly all actives have a fitted effect of over 35% in size. A general note: A reporter such as luciferase makes a cellular process visible.
Assay [3] has as its target Gonadotropin-releasing hormone receptor (Homo sapiens) (UniProt P30968). Put plainly: Human gonadotropin-releasing hormone receptor (GnRHR) small molecule agonists, calcium flux assay in GnRHR-HEK293 cells (AID 1920063). Further: nearly all actives have a fitted effect of over 35% in size. In outline:
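Fluorescence kinetics (480 nm excitation, 540 nm emission; 3 min, 1 s steps) report calcium mobilisation in human GnRHR-HEK293 cells in agonist mode. Dye incubation: 1 h, 37 C.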
(A change in cytosolic calcium serves as a functional read-out for many receptors and channels.)

Assay [4] has as its target KiSS-1 receptor (Homo sapiens) (UniProt Q969F8). The experiment in a line: Human kisspeptin (KISS1R) small molecule agonists, calcium flux assay in KISS1R-HEK293 cells (AID 1920064; active means well fitted curve in the direction sought with a large enough effect in the repeat runs; an effect the other way counts as inactive or inconclusive). In outline: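 Measures KISS1R agonism through calcium-sensitive dye fluorescence in stably transfected HEK293 cells, read for 3 min after pin-tool compound delivery; 15-point titrations in triplicate.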

A short description of assay [5]: G protein-coupled receptor (GPCR) small molecule agonists, calcium flux assay: HEK293 wild type cell line counter screen (AID 1920065). In a few lines:
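Readout: fluorescence at 480 nm excitation/540 nm emission, sampled at 1 s intervals for 3 min. Cells had been cultured 18 h, then dye-loaded 1 h at 37 C before compound or ATP addition.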

Assay [6] can be described thus: p53 small molecule agonists, cell-based qHTS assay with human liver microsomes (AID 1963577). In a few lines: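 Fluorescence of the beta-lactamase reporter in p53RE-bla cells, detected with LiveBLAzer substrate (2 h, room temperature, dark), served as the read-out after 16 h compound exposure at 37 C with human liver microsomes and NADPH, each 0.5 mg/mL final.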
The nature of assay [7]: p53 small molecule agonists, cell-based qHTS assay with rat liver microsomes (AID 1963578). In a few lines:
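Cells carrying a p53 response element–beta-lactamase reporter were plated and rested 5 h, then dosed with compound in DMSO plus rat liver microsomes and NADPH, each at 0.5 mg/mL final. After 16 h at 37 C, LiveBLAzer substrate was added for 2 h.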

Assay [8] in a line: p53 small molecule agonists, cell-based qHTS assay with human liver microsomes: qHTS cell viability counter screen (AID 1963579). Further: nearly all actives have a fitted effect of over 45% in size. In a few lines: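 Cytotoxicity counter screen: p53RE-bla, 4,000 cells/well; 5 h settle, 37 C/5% CO2; cpd + HLM 0.5 mg/mL + NADPH 0.5 mg/mL (final); 16 h, 37 C; CellTiter-Glo, 30 min RT, luminescence.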
The nature of assay [9]: p53 small molecule agonists, cell-based qHTS assay with rat liver microsomes: qHTS cell viability counter screen (AID 1963580). Further: nearly all actives have a fitted effect of over 45% in size. In a few lines:
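HCT-116 p53RE-bla, 4,000 cells/well, 5 h pre-incubation; cpd + rat liver microsomes 0.5 mg/mL + NADPH 0.5 mg/mL (final); 16 h, 37 C; CellTiter-Glo, 30 min RT; luminescence.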

Assay [10] can be described thus: p53 small molecule agonists, cell-based qHTS assay: qHTS cell viability counter screen (AID 1963581). Further: nearly all actives have a fitted effect of over 45% in size. In a few lines:
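In the same plates used for the p53 bla reporter, HCT-116 cells given compounds for 16 h at 37 C received CellTiter-Glo; luminescence was recorded 30 min later at room temperature.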

Assay [11] can be described thus: p53 small molecule agonists, cell-based qHTS assay (AID 1963582; active means well fitted activation curve with a large enough effect in the signal ratio in the repeat runs, not every such curve was filed as active; the % refers to the signal ratio). In a few lines: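 Compounds are pin-transferred in DMSO onto p53RE-bla cells and incubated 16 h at 37 C. The B/G FRET beta-lactamase substrate is then applied for 2 h at RT and fluorescence recorded.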
Assay [12] has as its target 5-hydroxytryptamine receptor 2A (Homo sapiens) (UniProt P28223). The experiment in a line: 5-hydroxytryptamine receptor 2A (HTR2A) small molecule antagonists, cell-based qHTS assay (AID 1963586). Further: nearly all actives have a fitted effect of over 45% in size. In a few lines:
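Antagonist-mode intracellular calcium assay: DOI (4 nM) added after 5 min compound pre-incubation at room temperature to dye-loaded HTR2A-CHO cells. Fluorescence followed for 3 min, sampled every second.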

Assay [13] shares this target. Put plainly: 5-hydroxytryptamine receptor 2A (HTR2A) small molecule agonists, cell-based qHTS assay (AID 1963587). Further: nearly all actives have a fitted effect of over 30% in size. In a few lines:
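Kinetic calcium-flux fluorescence (2 min, 1 sec intervals) after compound addition in agonist mode. HTR2A-CHO cells were cultured 18 h, then dye-loaded 1 h at 37 C.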

Assay [14] addresses Muscarinic acetylcholine receptor M1 (Homo sapiens) (UniProt P11229). Put plainly: Cholinergic receptor muscarinic 1 (CHRM1) small molecule antagonists, cell-based qHTS assay (AID 1963588). Further: nearly all actives have a fitted effect of over 40% in size. In a few lines:
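CHRM1-CHO calcium-flux assay, antagonist mode. Cells were seeded 18 h, dye-loaded 1 h at 37 C and given compound for 5 min at RT, then acetylcholine was added at 50nM. FDSS fluorescence was read 3 min; 15 concentrations, three runs.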

Assay [15] shares this target. Put plainly: Cholinergic receptor muscarinic 1 (CHRM1) small molecule agonists, cell-based qHTS assay (AID 1963589). Further: nearly all actives have a fitted effect of over 35% in size. In a few lines:
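Each compound was tested at 15 concentrations across three independent runs on dye-loaded CHO cells stably expressing human CHRM1, reading intracellular calcium fluorescence kinetically at 1 sec intervals.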

Assay [16] can be described thus: cAMP Responsive Elements (CRE) small molecule agonists, cell-based qHTS assay (AID 1963590). In outline:
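Cell line: CRE-bla HEK 293T; medium DMEM/10% dialyzed FBS/0.1 mM NEAA/1 mM pyruvate/25 mM HEPES; 3 h compound exposure; beta-lactamase FRET readout after 2 h substrate loading at RT.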

Assay [17] can be described thus: cAMP Responsive Elements (CRE) small molecule antagonists, cell-based qHTS assay (AID 1963591; active means well fitted inhibition curve with a large enough effect in the signal ratio in the repeat runs, not every such curve was filed as active; the % refers to the signal ratio). In outline: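 Inhibition of NKH477-driven (0.25 uM final) CRE-beta-lactamase signal in HEK293T cells, 3 h compound exposure at 37 °C, detected by FRET substrate fluorescence.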
In assay [18] the target is D(2) dopamine receptor (Homo sapiens) (UniProt P14416). The experiment in a line: Dopamine D2 receptor (DRD2) small molecule antagonists, cell-based qHTS assay (AID 1963595; active means well fitted inhibition curve with a large enough effect in the signal ratio in the repeat runs, with a control signal flat; the % refers to the signal ratio). In outline:
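Cells were plated and grown for 24 h at 37 °C. Ro20-1724 (0.1 mM final) went in first, then compound for 10 min. NKH477 (200 nM) with quinpirole (12 nM) followed for 30 min at RT, then HTRF detection reagents for 1 h.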

Assay [19] addresses Beta-2 adrenergic receptor (Homo sapiens) (UniProt P07550). The experiment in a line: Adrenergic beta2 receptor (ADRB2) small molecule antagonists, cell-based qHTS assay (AID 1963592). Further: nearly all actives have a fitted effect of over 50% in size. Further: potency means the concentration at half of the fitted maximal effect. In outline:
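Cells (CHO, stable ADRB2 overexpression) incubated 18-20hr at 37C; compounds added from DMSO; agonist mix (1nM isoproterenol, 100uM IBMX, 25uM Ro-20-1724) added; 0.5hr RT; d2-cAMP and anti-cAMP-cryptate added; 1hr RT; 665/615 nm read.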

Assay [20] concerns the target D(2) dopamine receptor (Homo sapiens) (UniProt P14416). Put plainly: Dopamine D2 receptor (DRD2) small molecule agonists, cell-based qHTS assay (AID 1963594). Further: nearly all actives have a fitted effect of over 35% in size. In a few lines:
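cAMP accumulation in DRD2-HEK293 cells measured by HTRF after 1 h detection; compounds added 10 min before NKH477 (200nM […]) forskolin-analogue stimulation, 30 min at room temperature, with Ro20-1724 present at 0.1 mM final.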

A number with no mark means an inactive call. Results filed as inconclusive are left out. Activity calls are given as the source filed them. Unless noted, the call rests on the fitted dose curve.

Gonadotropin-releasing hormone receptor (Homo sapiens), sequence (P30968 whole entry, looked up): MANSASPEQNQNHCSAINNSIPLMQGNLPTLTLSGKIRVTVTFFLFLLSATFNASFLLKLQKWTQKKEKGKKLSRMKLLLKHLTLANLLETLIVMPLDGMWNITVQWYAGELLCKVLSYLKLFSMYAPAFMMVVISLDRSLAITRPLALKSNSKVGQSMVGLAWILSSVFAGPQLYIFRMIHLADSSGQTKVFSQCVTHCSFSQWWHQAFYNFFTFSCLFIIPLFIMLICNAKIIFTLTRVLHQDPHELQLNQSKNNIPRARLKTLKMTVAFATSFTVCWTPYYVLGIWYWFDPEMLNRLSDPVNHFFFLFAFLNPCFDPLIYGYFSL
Beta-2 adrenergic receptor (Homo sapiens), sequence (P07550 whole entry, looked up): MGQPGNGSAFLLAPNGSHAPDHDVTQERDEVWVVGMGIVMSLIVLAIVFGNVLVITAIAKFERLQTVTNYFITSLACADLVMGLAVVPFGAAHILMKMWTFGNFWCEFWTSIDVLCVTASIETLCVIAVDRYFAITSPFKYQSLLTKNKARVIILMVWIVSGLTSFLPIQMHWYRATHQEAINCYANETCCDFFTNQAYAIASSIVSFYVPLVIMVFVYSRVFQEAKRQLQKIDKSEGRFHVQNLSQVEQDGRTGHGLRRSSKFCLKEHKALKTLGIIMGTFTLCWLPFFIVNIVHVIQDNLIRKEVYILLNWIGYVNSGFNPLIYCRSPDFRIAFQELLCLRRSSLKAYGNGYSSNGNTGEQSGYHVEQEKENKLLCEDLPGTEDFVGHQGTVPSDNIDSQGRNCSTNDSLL
Muscarinic acetylcholine receptor M1 (Homo sapiens), sequence (P11229 whole entry, looked up): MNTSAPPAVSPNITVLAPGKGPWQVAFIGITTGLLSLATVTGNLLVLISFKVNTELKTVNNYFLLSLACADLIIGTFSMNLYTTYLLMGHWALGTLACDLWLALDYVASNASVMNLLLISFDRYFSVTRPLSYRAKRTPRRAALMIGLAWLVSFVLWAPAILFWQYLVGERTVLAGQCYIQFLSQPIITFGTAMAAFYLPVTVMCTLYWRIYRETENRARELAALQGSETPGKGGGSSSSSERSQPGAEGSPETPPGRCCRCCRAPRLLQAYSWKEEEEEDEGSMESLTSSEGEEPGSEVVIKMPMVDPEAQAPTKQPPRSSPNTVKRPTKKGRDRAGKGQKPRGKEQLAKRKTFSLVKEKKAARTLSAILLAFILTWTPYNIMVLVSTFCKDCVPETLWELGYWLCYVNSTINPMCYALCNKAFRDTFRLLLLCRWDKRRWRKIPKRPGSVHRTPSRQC
5-hydroxytryptamine receptor 2A (Homo sapiens), sequence (P28223 whole entry, looked up): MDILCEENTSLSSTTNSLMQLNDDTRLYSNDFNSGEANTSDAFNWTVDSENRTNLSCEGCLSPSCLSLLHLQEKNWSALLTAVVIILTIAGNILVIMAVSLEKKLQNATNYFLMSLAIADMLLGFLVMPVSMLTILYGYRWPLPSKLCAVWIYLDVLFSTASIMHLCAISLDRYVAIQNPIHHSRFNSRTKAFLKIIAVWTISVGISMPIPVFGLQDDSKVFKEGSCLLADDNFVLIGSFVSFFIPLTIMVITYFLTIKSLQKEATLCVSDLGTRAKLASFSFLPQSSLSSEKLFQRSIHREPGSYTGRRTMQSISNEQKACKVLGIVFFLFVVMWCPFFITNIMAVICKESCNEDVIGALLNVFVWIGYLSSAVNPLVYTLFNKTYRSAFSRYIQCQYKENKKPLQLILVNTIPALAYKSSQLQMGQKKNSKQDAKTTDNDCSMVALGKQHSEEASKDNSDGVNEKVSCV
KiSS-1 receptor (Homo sapiens), sequence (Q969F8 whole entry, looked up): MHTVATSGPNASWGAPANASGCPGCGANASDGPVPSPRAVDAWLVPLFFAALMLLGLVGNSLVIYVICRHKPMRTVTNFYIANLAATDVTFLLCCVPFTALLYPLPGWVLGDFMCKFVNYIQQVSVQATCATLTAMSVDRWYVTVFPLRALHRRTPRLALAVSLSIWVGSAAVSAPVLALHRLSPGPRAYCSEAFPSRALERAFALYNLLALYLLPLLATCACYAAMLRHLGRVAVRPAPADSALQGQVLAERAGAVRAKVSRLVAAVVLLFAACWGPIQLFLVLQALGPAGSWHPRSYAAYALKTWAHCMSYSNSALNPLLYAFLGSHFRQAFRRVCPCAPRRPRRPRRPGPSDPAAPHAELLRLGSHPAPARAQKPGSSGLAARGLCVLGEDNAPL
D(2) dopamine receptor (Homo sapiens), sequence (P14416 whole entry, looked up): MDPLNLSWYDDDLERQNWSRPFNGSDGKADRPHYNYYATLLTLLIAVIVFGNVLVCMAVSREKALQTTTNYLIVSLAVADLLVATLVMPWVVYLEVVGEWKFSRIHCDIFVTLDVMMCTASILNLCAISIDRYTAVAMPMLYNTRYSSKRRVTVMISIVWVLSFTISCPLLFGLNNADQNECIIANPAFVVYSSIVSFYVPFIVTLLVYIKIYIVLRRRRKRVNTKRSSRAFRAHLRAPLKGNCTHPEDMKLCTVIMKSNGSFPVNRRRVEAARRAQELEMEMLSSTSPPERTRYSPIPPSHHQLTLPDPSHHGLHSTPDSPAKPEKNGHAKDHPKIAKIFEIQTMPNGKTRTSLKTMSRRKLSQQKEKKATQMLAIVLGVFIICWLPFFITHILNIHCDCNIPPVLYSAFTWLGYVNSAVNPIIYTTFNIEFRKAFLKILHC

Take `CCCCCCCCCCCCCCCCC(=O)O`: the Potency result in assay [1], in [2], in assay [3], in assay [6], in [7] and in assay [8] was “inactive” in each case. Further, the Potency result in [9], in assay [10], in assay [11], in [12], in assay [13] and in [14] was “inactive” throughout. Moreover, the Potency entry in assay [15], in assay [16], in assay [17] and in assay [18] was “inactive” throughout. The outcome in [4] and in assay [5] was inactive.
Consider `COc1ccccc1OCC(O)CN1CCN(CC(=O)Nc2c(C)cccc2C)CC1` (stereo not drawn), for which the Potency entry in [1], in [2], in assay [3], in assay [6], in assay [7] and in assay [8] was “inactive” in each case. In addition, the Potency entry in assay [9], in [10], in [11], in assay [12], in assay [13] and in [14] was “inactive” in each case. Further, the Potency result in assay [15], in assay [16], in assay [20] and in assay [18] was “inactive” throughout. For the same compound, the outcome in assay [4] and in [5] was inactive. Moreover, in [19], the Potency was 11.9 µM (active).
As to `CC(=O)Nc1ccc(S(=O)(=O)Nc2cc(C)on2)cc1`, the Potency result in [1], in assay [2], in assay [3], in assay [6], in assay [7] and in assay [8] was “inactive” in each case. For the same compound, the Potency result in assay [9], in assay [10], in assay [11], in [12], in assay [13] and in [14] was “inactive” each time. Also, the Potency entry in [15], in assay [16], in assay [17] and in assay [20] was “inactive” in each case. Further, the outcome in assay [4] and in assay [5] was inactive.
As for `CCCC(C)C(=O)OCC` (stereo not drawn), the Potency result in assay [1], in assay [2], in assay [3], in assay [6], in assay [7] and in [8] was “inactive” in each case. In addition, the Potency entry in [9], in assay [10], in assay [11], in assay [12], in assay [13] and in assay [14] was “inactive” each time. Moreover, the Potency result in assay [15], in assay [16], in assay [20] and in assay [18] was “inactive” in each case. In addition, the outcome in assay [4] and in assay [5] was inactive.
As to `CCCCC/C=C/CC(=O)OC`, the Potency result in assay [1], in assay [2], in [3], in assay [6], in assay [7] and in assay [8] was “inactive” each time. The Potency entry in assay [9], in assay [10], in assay [11], in assay [12], in assay [13] and in assay [14] was “inactive” each time. In addition, the Potency entry in [15], in assay [16], in [19], in assay [20] and in assay [18] was “inactive” in each case. For the same compound, the result in [4] and in assay [5] was inactive.
On to `Cc1ccc2cccnc2c1`, for which the Potency entry in [1], in assay [2], in assay [3], in assay [6], in [7] and in assay [8] was “inactive” each time. For the same compound, the Potency result in assay [9], in [10], in [11], in assay [12], in assay [13] and in [14] was “inactive” each time. The Potency entry in assay [15], in [16], in assay [19], in [20] and in [18] was “inactive” in each case. Besides, the result in assay [4] and in assay [5] was inactive.
Regarding `CCCCCCCCCCCCC`, the Potency result in assay [1], in assay [2], in assay [3], in assay [6], in assay [7] and in assay [8] was “inactive” throughout. Moreover, the Potency entry in assay [9], in assay [10], in assay [11], in assay [12], in assay [13] and in [14] was “inactive” throughout. In addition, the Potency result in assay [15], in assay [16], in [19] and in assay [20] was “inactive” throughout. The outcome in assay [4] and in [5] was inactive.
Regarding `CC(C)=CC(=O)O`, the Potency entry in assay [1], in [2], in assay [3], in assay [6], in assay [7] and in [8] was “inactive” throughout. Besides, the Potency result in assay [9], in assay [10], in assay [11], in assay [12], in assay [13] and in assay [14] was “inactive” each time. Also, the Potency result in [15], in [16], in assay [19], in assay [20] and in [18] was “inactive” each time. Further, the outcome in assay [4] and in assay [5] was inactive.

Source of the values: PubChem BioAssay (Tox21).
